Bioassay records from PubChem BioAssay.
NPC1 promoter act: activates the NPC1 promoter; AID 485313; Potency, µM (doses to about 9.22 µM), most hits filed as activators; Huh7 NPC1 promoter luciferase reporter, 24 h; hit rate 2.4% among 320,000; further: nearly all actives have a fitted effect of over 60% in size
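In 1536-well qHTS, Huh7 cells harboring an NPC1 promoter–luciferase construct received compound for 24 h; activation was quantified by luminescence following luciferase reagent addition.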
FLuc counter: firefly luciferase modulation, counter-screen for miR-21 project. Potency, µM (highest dose often 57.5 µM), usual class: inhibitors. hit rate 6.9% among 360,000. purified FLuc, Km substrates, luminescence inhibition. P08659; further: nearly all actives have a fitted effect of over 55% in size
Target sequence (P08659 whole entry, looked up): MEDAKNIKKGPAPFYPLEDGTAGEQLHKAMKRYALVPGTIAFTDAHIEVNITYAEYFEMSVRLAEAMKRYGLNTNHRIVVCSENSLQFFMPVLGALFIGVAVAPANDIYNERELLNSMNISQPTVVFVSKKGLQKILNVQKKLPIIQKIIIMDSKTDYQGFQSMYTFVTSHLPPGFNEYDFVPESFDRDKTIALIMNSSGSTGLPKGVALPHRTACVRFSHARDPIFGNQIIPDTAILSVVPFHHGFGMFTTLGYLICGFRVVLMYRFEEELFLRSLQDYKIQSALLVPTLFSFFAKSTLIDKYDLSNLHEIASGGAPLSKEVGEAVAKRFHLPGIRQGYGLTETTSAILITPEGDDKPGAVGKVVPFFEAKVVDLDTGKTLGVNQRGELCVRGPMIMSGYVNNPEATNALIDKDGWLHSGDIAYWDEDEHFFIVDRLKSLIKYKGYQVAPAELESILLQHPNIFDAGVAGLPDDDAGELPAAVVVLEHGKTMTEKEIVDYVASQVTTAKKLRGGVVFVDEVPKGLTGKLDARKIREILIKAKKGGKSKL
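Purified P. pyralis luciferase (10nM final) with 10uM D-luciferin and 10uM ATP (Km levels) in 50mM Tris acetate pH 7.5, 10mM Mg acetate, 0.01% Tween-20, 0.05% BSA; qHTS 6-point titration, ~60 µM downward; luminescence read.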
ELG1 repair inh: blocks ELG1-dependent DNA repair in HEK293T cells; AID 504467; hit rate 2.3% among 330,000; HEK293T ELG1-luciferase reporter, luminescence, 16 h; DNA damage induced by 5-fluorouridine; Potency, µM (titrated, usually from 46.1 µM), most hits filed as inhibitors; further: nearly all actives have a fitted effect of over 55% in size
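Luminescence from the luciferase reporter, measured 30 min after ONE-Glo reagent at room temperature, was the read-out. Beforehand, 2,000 cells per well were exposed for 16 hr at 37 °C to 5-fluorouridine together with compound or vehicle.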
Rab9 prom act: Rab9 promoter activation | Huh7 Rab9 promoter-luciferase reporter, luminescence, 24 h | Potency, µM (top dose mostly 9.22 µM), usual class: activators | hit rate 2.8% among 320,000; further: nearly all actives have a fitted effect of over 60% in size
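Quantitative HTS format; Huh7 Rab9-luciferase reporter cells (1500/well) receive compound 2 h post-plating, incubate 24 h at 37 °C, then get luciferase reagent for 10 min before luminescence reading.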
SMN2 splice enh: increases expression of the SMN2 splice variant | HEK293 SMN2-luciferase splicing reporter, luminescence, 30-36 h | Potency, µM (titrated, usually from 46.1 µM), usual class: activators | hit rate 2.8% among 210,000 | AID 1458; further: nearly all actives have a fitted effect of over 55% in size
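qHTS luciferase splicing reporter: luminescence rises when SMN2 exon 7 is included in transfected HEK293 cells. Compound exposure lasted 30-36 h at 37C, with 4.5 mM final sodium butyrate as control, followed by a ONE-Glo read.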
ELG1 genotoxic: inducers of genotoxicity in HEK293T ELG1-luciferase cells. hit rate 1.3% among 330,000. HEK293T ELG1-luciferase reporter, luminescence, 16 h. Potency, µM (top dose mostly 46 µM), hits mostly activators; further: nearly all actives have a fitted effect of over 60% in size
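ELG1-luciferase HEK293T cells, 2,000/well; compound pinned in; 16 hr, 37 °C, 5% CO2; ONE-Glo, 30 min RT; luminescence on CCD imager.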
Numbers stand for hits; . = inactive; ? = inconclusive; / = not tested or not shown; [ ] = another dose, or the depositor's remark. A selection: hits, their analogues and other compounds. The true share with any hit is near 9.2%. The call rests on the fitted dose curve; in most records, active means well fitted curve in the direction sought with a large enough effect; inconclusive means small, poorly fitted or top-dose-only effect, or another doubt; inactive means no such curve, though single readings can be large; an effect the other way counts as inactive or inconclusive.

SMILES	NPC1 promoter act	FLuc counter	ELG1 repair inh	Rab9 prom act	SMN2 splice enh	ELG1 genotoxic
Cc1ccc2nc(NC(=O)CSCC(=O)OCC(=O)c3ccc(Br)cc3)sc2c1	.	?	.	.	.	.
CCOc1ccc2nc(N3CCOCC3)nc(C)c2c1	3.98µM	10.7µM	?	?	2.82µM	9.2µM
O=C(Nc1ncc(Cl)cn1)c1cccs1	.	?	?	.	.	?
CCOC(=O)c1sc(=NC(=O)c2c(F)cccc2F)n(C)c1C	.	.	?	?	/	?
O=S(=O)(Nc1ccc(-c2ccc(N3CCCC3)nn2)cc1)c1ccc(Cl)cc1	/	.	/	/	/	/
Cc1ccc(Cl)cc1NC(=O)C1CCCN(S(=O)(=O)c2c(C)noc2C)C1 (stereo not given)	.	.	?	.	.	/
COc1ccccc1C(=O)Nc1ccccn1	2.5µM	7.6µM	?	?	22µM	13µM
O=C(Nc1ccccc1N1CCCC1)c1cccc(S(=O)(=O)N2CCOCC2)c1	.	.	.	.	/	.
O=C(c1ccccc1[N+](=O)[O-])N1CCN(c2ccc(N3CCOCC3)nn2)CC1	.	.	.	.	/	.
CC(/C=C1\SC(=S)N(CC(=O)N2CCN(c3ccccc3)CC2)C1=O)=C\c1ccccc1	.	.	.	.	.[1.84 µM]	.
Nc1nc(-c2ccccc2)c(N=Nc2ccc(Cl)cc2)s1	.	.	.	.	.	.
O=C(Nc1ccc(N2CCCCC2)cc1)c1ccccc1	0.398µM	1.9µM	?	0.282µM	1.41µM	?
Cc1ccc(OCc2nc3ccccc3[nH]2)cc1	1.41µM	1.35µM	?	0.631µM	3.55µM	?
COc1ccc(NC(=O)CN(C)C(=O)c2cccc(S(=O)(=O)Nc3ccc(F)cc3)c2)cc1	.	.	.	.	/	.
N#Cc1cccc(-c2ccc3ncnc(NCc4cccnc4)c3c2)c1	/	/	/	/	.	/
Cc1ccc(S(=O)(=O)N2CCOCC2)cc1NC(=O)COC(=O)CCOc1ccc(C(C)(C)C)cc1	.	3.8µM	.	.	/	.
COc1ccc(/C=C/C(=O)OCC(=O)NCc2ccco2)cc1OC	.	.	?	.	.	.
COc1ccccc1/C=C/C(=O)c1ccccc1	?	1.9µM	?	?	/	?
O=C1C(=O)c2c(C(=O)c3ccccc3)coc2-c2ccccc21	.	?	?	.	.	10µM
O=C(NCCCO)Nc1ccc2nc(-c3ccco3)c(-c3ccco3)nc2c1	.	11µM	.	.	.	.
Cc1ccc(S(=O)(=O)Nn2c(O)c(C=C3N=c4ccccc4=N3)sc2=S)cc1	.	17µM	.	.	/	.
O=C(NNc1nc2ccccc2s1)Nc1ccccc1	3.2µM	?	?	?	14µM	?
CCOC(=O)c1cnc2c(ccc3ccccc32)c1Cl	.	3.01µM	?	.	/	?
O=C(c1ccc(CSc2nc3ccncc3n2Cc2ccccc2)cc1)N1CCCCCC1	/	17µM	/	/	.	/
COc1ccc(CNc2nc(NCc3ccc(OC)c(OC)c3)n(C(=O)c3cccs3)n2)cc1OC	.	11µM	?	.	.	.
SMILES	NPC1 promoter act	FLuc counter	ELG1 repair inh	Rab9 prom act	SMN2 splice enh	ELG1 genotoxic
Cc1cc(OCCn2c(CCNC(=O)C3CCCCC3)nc3ccccc32)ccc1Cl	/	.	/	/	.	/
O=C(C1CCN(S(=O)(=O)c2cccc3cccnc23)CC1)N1CCCC1	.	.	.	.	.	.
Cc1cccc(C(=O)N[C@H](C(=O)Nc2nc3ccccc3[nH]2)C(C)C)c1	.	.	?	.	.	?
CCn1cc(/C=N/O)c(C)n1	.	.[2.3 µM]	.	.	?	.
O=C(Nc1nccs1)c1ccc2c(c1)OCO2	2.2µM	6µM	?	1.6µM	/	?
Cc1nn(-c2ccccc2)c(C)c1/C=N/NC(=O)c1cc(-c2cccs2)[nH]n1	.	13.5µM	?	.	.	.
O=C(NNC(=S)Nc1ccc(Cl)cc1)c1ccccc1OC(F)F	.	.	23µM	.	.	.
c1cncc(-c2nc(-c3ccc4c(c3)OCCO4)cs2)c1	0.891µM	1.69µM	?	0.562µM	/	?
